Each structure is given as a SMILES string. Active and inactive are the calls of the source. The calls were made as follows: active = hit-call score of the fitted dose curve at least 0.9, where 1 is the maximum; inactive = score below 0.9.

Details in all cases: mRNA level, 48 h; actives raise or lower the signal
Read-out in assay [1]: Alkaline Phosphatase, Placental (ALPP) gene, ALPP (gene 250)
Nature of the assay: LTEA_HepaRG_ALPP: Life Technologies and Expression Analysis (LTEA) Assay for Alkaline Phosphatase, Placental (ALPP) gene using HepaRG (AID 2283468).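 As to AC50: differentiated human HepaRG liver cells in serum-free induction medium.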 Summed up: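 Expression of ALPP was quantified by qRT-PCR against three housekeeping genes in human HepaRG cultures treated for 48 h with an eight-point concentration series up to 100 uM. Activity in either direction was fitted relative to 0.5% DMSO.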

Read-out in assay [2]: Bcl-2 (BAD) gene, BAD (gene 572)
Nature of the assay: LTEA_HepaRG_BAD: Life Technologies and Expression Analysis (LTEA) Assay for Bcl-2 (BAD) gene using HepaRG (AID 2283469). Summed up:
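HepaRG, 48 h exposure, 8-pt half-log curve from 100 uM in 0.5% DMSO, duplicates. Readout: TaqMan qRT-PCR for BAD mRNA, housekeeping-normalised (ACTB/GAPDH/POLR2A); gain or loss fitted against DMSO baseline.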

Read-out in assay [3]: Bcl-2 (BAX) gene, BAX (gene 581)
Nature of the assay: LTEA_HepaRG_BAX: Life Technologies and Expression Analysis (LTEA) Assay for Bcl-2 (BAX) gene using HepaRG (AID 2283470). The method, boiled down: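 Gene expression measured by Fluidigm qRT-PCR with three housekeeping genes for normalisation. HepaRG cells, plated 48 h beforehand, treated 48 h at up to 100 uM (8-point, half-log) in 0.5% DMSO. Bidirectional fitting versus DMSO.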

Read-out in assay [4]: adenosine kinase (ADK) gene, ADK (gene 132)
Nature of the assay: LTEA_HepaRG_ADK: Life Technologies and Expression Analysis (LTEA) Assay for adenosine kinase (ADK) gene using HepaRG (AID 2283471). Summed up:
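Read-out is ADK transcript level measured by qRT-PCR and normalised to three housekeeping genes. Cells are human HepaRG, dosed for 48 h at up to 100 uM in 0.5% DMSO. Gain or loss of signal is fitted against DMSO controls.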

Read-out in assay [5]: Alpha-fetoprotein (AFP) gene, AFP (gene 174)
Description: LTEA_HepaRG_AFP: Life Technologies and Expression Analysis (LTEA) Assay for Alpha-fetoprotein (AFP) gene using HepaRG (AID 2283472). Summed up:
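AFP transcript measured by TaqMan qRT-PCR with three housekeeping genes for normalization, after 48 h chemical treatment of HepaRG cells (top 100 uM, half-log steps, 0.5% DMSO). Gain or loss fitted against vehicle.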

Read-out in the next assay: BCL2L11 (gene 10018)
Description: LTEA_HepaRG_BCL2L11: Life Technologies and Expression Analysis (LTEA) Assay for Bcl-2 (BCL2L11) gene using HepaRG (AID 2283473). Summed up:
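Cells were plated, cultured 48 h, switched to serum-free induction medium, then dosed in duplicate for 48 h at eight half-log concentrations up to 100 uM. Lysates underwent RNA isolation and TaqMan qRT-PCR; gain or loss versus DMSO was fitted.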

Read-out in assay [6]: Apolipoprotein A-V (APOA5) gene, APOA5 (gene 116519)
Nature of the assay: LTEA_HepaRG_APOA5: Life Technologies and Expression Analysis (LTEA) Assay for Apolipoprotein A-V (APOA5) gene using HepaRG (AID 2283474). Summed up: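 Human liver HepaRG cells are treated 48 h with test chemicals (100 uM top, half-log dilutions, 0.5% DMSO). APOA5 mRNA induction or loss is measured by qRT-PCR relative to vehicle.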

Read-out in assay [7]: Apoptosis regulator Bcl-2 (Homo sapiens) (UniProt P10415)
Nature of the assay: LTEA_HepaRG_BCL2: Life Technologies and Expression Analysis (LTEA) Assay for Bcl-2 gene using HepaRG (AID 2283475). Summed up: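 qRT-PCR of BCL2 transcript, normalized to three housekeeping genes (ACTB, GAPDH, POLR2A), after 48 h chemical exposure of HepaRG cells; concentrations top 100 uM with half-log dilutions, 0.5% DMSO vehicle, duplicates; changes up or down fitted relative to vehicle.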

Read-out in assay [8]: Bcl-2 (BID) gene, BID (gene 637)
Nature of the assay: LTEA_HepaRG_BID: Life Technologies and Expression Analysis (LTEA) Assay for Bcl-2 (BID) gene using HepaRG (AID 2283476). The method, boiled down: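 Duplicate 48 h treatments of HepaRG cells in serum-free induction medium spanned 100 uM downward in half-log steps, 0.5% DMSO. Transcript change quantified by qRT-PCR against three housekeeping genes, fitted up or down versus DMSO.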

Read-out in another assay: Caspase-3 (Homo sapiens) (UniProt P42574)
Nature of the assay: LTEA_HepaRG_CASP3: Life Technologies and Expression Analysis (LTEA) Assay for cysteine-aspartic acid protease (CASP3) using HepaRG (AID 2283477). Summed up: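 In HepaRG liver cells dosed for 48 h at up to 100 uM (eight-point, duplicate), CASP3 expression changes are scored by qRT-PCR. Activity is fitted in both directions with 0.5% DMSO as baseline.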

Read-out in assay [9]: Cytochrome P450 (CYP24A1), CYP24A1 (gene 1591)
Nature of the assay: LTEA_HepaRG_CYP24A1: Life Technologies and Expression Analysis (LTEA) Assay for Cytochrome P450 (CYP24A1) using HepaRG (AID 2283478). Summed up: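 Human liver HepaRG cultures receive each chemical for 48 h across an eight-point half-log series topping at 100 uM in 0.5% DMSO. Induction or suppression of CYP24A1 mRNA is scored relative to vehicle after housekeeping-gene normalization.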

Read-out in assay [10]: Cytochrome P450 (CYP1A2), CYP1A2 (gene 1544)
Nature of the assay: LTEA_HepaRG_CYP1A2: Life Technologies and Expression Analysis (LTEA) Assay for Cytochrome P450 (CYP1A2) using HepaRG (AID 2283479). Summed up:
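Assesses CYP1A2 mRNA in human HepaRG liver cells after 48 h chemical exposure at up to 100 uM. Values come from qRT-PCR with bidirectional curve fitting relative to DMSO.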

Read-out in assay [11]: cysteine-aspartic acid protease (CASP8), CASP8 (gene 841)
Description: LTEA_HepaRG_CASP8: Life Technologies and Expression Analysis (LTEA) Assay for cysteine-aspartic acid protease (CASP8) using HepaRG (AID 2283480). Summed up: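 qRT-PCR readout of CASP8 mRNA, normalized to three housekeeping genes, after 48 h chemical exposure of HepaRG cells; 8-point half-log series, top 100 uM, 0.5% DMSO vehicle. Bidirectional curve fitting against DMSO baseline.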

Read-out in assay [12]: Cytochrome P450 (CYP2B6), CYP2B6 (gene 1555)
Nature of the assay: LTEA_HepaRG_CYP2B6: Life Technologies and Expression Analysis (LTEA) Assay for Cytochrome P450 (CYP2B6) using HepaRG (AID 2283481). The method, boiled down:
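Using 48 h treatment of HepaRG cells in serum-free induction medium, concentrations spanned half-log steps from 100 uM in 0.5% DMSO vehicle. CYP2B6 mRNA induction or loss is scored by qRT-PCR against DMSO.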

Read-out in assay [13]: Cytochrome P450 2C19 (Homo sapiens) (UniProt P33261)
Description: LTEA_HepaRG_CYP2C19: Life Technologies and Expression Analysis (LTEA) Assay for CYP2C19 using HepaRG (AID 2283482). The method, boiled down: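 Human HepaRG liver cells received test chemicals for 48 h (highest 100 uM, half-log dilutions in 0.5% DMSO). CYP2C19 mRNA induction or loss is read by multiplexed qRT-PCR and fitted in both directions versus vehicle.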

Read-out in a further assay: CYP2C8 (gene 1558)
Description: LTEA_HepaRG_CYP2C8: Life Technologies and Expression Analysis (LTEA) Assay for CYP2C8 using HepaRG (AID 2283483). The method, boiled down: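 HepaRG (human liver line), 48 h chemical exposure, 8-pt half-log series from 100 uM, 0.5% DMSO vehicle. Readout: CYP2C8 transcript by qRT-PCR, housekeeping-normalized. Bidirectional fit vs DMSO baseline.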

Read-out in the next assay: CYP2C9 (gene 1559)
Description: LTEA_HepaRG_CYP2C9: Life Technologies and Expression Analysis (LTEA) Assay for CYP2C9 using HepaRG (AID 2283484). The method, boiled down: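 HepaRG, 48 h dosing, 8-pt half-log series, top 100 uM, 0.5% DMSO vehicle. Read-out: CYP2C9 transcript by TaqMan qRT-PCR, housekeeping-normalized (ACTB/GAPDH/POLR2A). Gain or loss fitted vs DMSO baseline.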

Read-out in a further assay: CYP2E1 (gene 1571)
Nature of the assay: LTEA_HepaRG_CYP2E1: Life Technologies and Expression Analysis (LTEA) Assay for CYP2E1 using HepaRG (AID 2283485). The method, boiled down: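 CYP2E1 transcript measured by Fluidigm qRT-PCR against three housekeeping genes in human HepaRG cells treated 48 h (top 100 uM, half-log steps, 0.5% DMSO vehicle). Gain or loss fitted relative to DMSO baseline.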

Read-out in the next assay: CYP4A11 (gene 1579)
Description: LTEA_HepaRG_CYP4A11: Life Technologies and Expression Analysis (LTEA) Assay for CYP4A11 using HepaRG (AID 2283486). The method, boiled down:
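Readout is CYP4A11 mRNA induction or suppression (qRT-PCR, ACTB/GAPDH/POLR2A normalization) in human HepaRG cells after 48 h chemical treatment, concentrations to 100 uM in 0.5% DMSO, fitted bidirectionally against vehicle.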

Read-out in assay [14]: Cytochrome P450 3A4 (Homo sapiens) (UniProt P08684)
Nature of the assay: LTEA_HepaRG_CYP3A4: Life Technologies and Expression Analysis (LTEA) Assay for CYP3A4 using HepaRG (AID 2283487). The method, boiled down: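 HepaRG, 48 h exposure, 8-pt CRC from 100 uM (half-log), 0.5% DMSO, duplicates; serum-free induction medium. Readout: CYP3A4 mRNA, qRT-PCR, ACTB/GAPDH/POLR2A normalization. Bidirectional fit vs DMSO.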

Apoptosis regulator Bcl-2 (Homo sapiens), sequence (P10415 whole entry, looked up): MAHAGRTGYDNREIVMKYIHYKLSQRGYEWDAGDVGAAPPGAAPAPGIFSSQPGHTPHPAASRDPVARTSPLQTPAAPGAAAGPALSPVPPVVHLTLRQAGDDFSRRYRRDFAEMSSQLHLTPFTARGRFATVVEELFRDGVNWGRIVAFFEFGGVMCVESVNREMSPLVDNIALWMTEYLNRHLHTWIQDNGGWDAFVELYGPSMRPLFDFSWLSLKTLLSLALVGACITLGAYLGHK
Cytochrome P450 3A4 (Homo sapiens), sequence (P08684 whole entry, looked up): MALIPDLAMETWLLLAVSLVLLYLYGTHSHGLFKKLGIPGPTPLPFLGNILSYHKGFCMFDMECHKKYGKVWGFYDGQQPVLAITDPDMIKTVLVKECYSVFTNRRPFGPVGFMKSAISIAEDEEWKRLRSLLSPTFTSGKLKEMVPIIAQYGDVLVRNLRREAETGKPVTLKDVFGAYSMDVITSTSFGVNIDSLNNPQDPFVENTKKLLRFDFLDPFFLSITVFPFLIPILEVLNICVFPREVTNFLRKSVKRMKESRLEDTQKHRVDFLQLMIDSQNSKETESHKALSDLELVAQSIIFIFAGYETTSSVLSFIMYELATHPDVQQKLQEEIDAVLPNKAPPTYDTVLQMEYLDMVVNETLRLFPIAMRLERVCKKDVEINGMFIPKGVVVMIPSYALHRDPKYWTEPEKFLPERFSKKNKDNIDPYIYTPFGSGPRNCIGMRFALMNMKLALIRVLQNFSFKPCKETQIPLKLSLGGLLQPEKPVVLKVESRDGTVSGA
Caspase-3 (Homo sapiens), sequence (P42574 whole entry, looked up): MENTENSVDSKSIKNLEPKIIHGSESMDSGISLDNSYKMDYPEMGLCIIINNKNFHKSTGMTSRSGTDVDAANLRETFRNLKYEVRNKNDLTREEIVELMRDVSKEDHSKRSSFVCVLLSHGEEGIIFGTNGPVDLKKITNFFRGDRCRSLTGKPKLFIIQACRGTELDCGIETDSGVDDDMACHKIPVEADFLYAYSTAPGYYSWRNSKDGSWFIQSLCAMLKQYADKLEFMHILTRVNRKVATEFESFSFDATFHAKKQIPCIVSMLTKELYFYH
Cytochrome P450 2C19 (Homo sapiens), sequence (P33261 whole entry, looked up): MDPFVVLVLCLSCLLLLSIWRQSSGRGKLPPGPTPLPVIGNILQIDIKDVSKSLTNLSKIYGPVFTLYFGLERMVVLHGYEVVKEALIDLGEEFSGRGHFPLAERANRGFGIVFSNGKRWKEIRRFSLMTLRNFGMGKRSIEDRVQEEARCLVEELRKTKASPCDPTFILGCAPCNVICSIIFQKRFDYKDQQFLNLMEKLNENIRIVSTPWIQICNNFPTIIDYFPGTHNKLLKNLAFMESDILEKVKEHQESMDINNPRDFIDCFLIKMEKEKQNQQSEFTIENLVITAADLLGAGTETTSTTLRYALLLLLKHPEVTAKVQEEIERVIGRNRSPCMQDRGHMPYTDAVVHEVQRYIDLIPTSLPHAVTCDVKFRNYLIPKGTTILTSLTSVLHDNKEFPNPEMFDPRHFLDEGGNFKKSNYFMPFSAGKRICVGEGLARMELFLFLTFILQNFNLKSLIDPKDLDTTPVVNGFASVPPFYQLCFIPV

A word on the AC50: it is the midpoint of the concentration-response curve, whichever way the signal moves. In the case of `CC1COC(Cn2cncn2)(c2ccc(Oc3ccc(Cl)cc3)cc2Cl)O1` (centres undefined), the AC50 in assay [1] was 10.9 µM (active); in [3], 13 µM (active); in assay [5] it was 11 µM (active); in assay [6] it was 12.8 µM (active); in [7] it was 12.8 µM (active); in assay [8] it was 12 µM (active). In addition, the AC50 in [9] is 50 µM (active); in assay [12] it was 9.66 µM (active); in assay [13], 27.1 µM (active); in the assay with CYP2C8 (gene 1558), 9.46 µM (active); with CYP2C9 (gene 1559), 15.7 µM (active); with CYP2E1 (gene 1571) it was 8.67 µM (active). Moreover, the values for the AC50 (with CYP4A11 (gene 1579); in [14]) were 12.9 µM (active) and 23.2 µM (active), respectively. For the same molecule, the molecule was classed as inactive (in assay [2]; in assay [4]; with BCL2L11 (gene 10018); in the assay with Caspase-3 (Homo sapiens); in [10]; in assay [11]).

In the case of `CCCC1COC(Cn2cncn2)(c2ccc(Cl)cc2Cl)O1` (centres undefined), the AC50 is 25.6 µM (active) in assay [1]; 81 µM (active) in [3]; 24 µM (active) in [5]; 33.7 µM (active) in [7]; 50 µM (active) in assay [10]; 30.9 µM (active) in [12]. For the same molecule, the AC50 is 74.5 µM (active) in assay [13]; 36.4 µM (active) in the assay with CYP2C8 (gene 1558); 34.8 µM (active) in the assay with CYP2C9 (gene 1559); 13.5 µM (active) with CYP2E1 (gene 1571); 34.7 µM (active) with CYP4A11 (gene 1579). The molecule was called inactive (in assay [2]; in assay [4]; in the assay with BCL2L11 (gene 10018); in [8]; with Caspase-3 (Homo sapiens); in assay [9]). Besides, the outcome in assay [11] was inactive.

Take `COC(=O)C=C(C)OP(=O)(OC)OC`: the molecule was classed as inactive (in [1]; in assay [2]; in [3]; in [4]; in [5]; in the assay with BCL2L11 (gene 10018)). In addition, the result (in assay [7]; in [8]; in the assay with Caspase-3 (Homo sapiens); in [9]; in [10]; in assay [11]) was inactive. For the same molecule, the molecule was called inactive (in [12]; in [13]; with CYP2C8 (gene 1558); with CYP2C9 (gene 1559); with CYP2E1 (gene 1571); with CYP4A11 (gene 1579)). The outcome in assay [14] was inactive.

Consider `CCCCC(CC)COC(=O)c1ccccc1C(=O)OCC(CC)CCCC` (centres undefined), for which the molecule was called inactive (in assay [1]; in assay [2]; in assay [3]; in assay [4]; in assay [5]; in the assay with BCL2L11 (gene 10018)). Further, the call (in [7]; in [8]; in the assay with Caspase-3 (Homo sapiens); in assay [9]; in [11]; in [13]) was inactive. The result in the assay with CYP2C8 (gene 1558), with CYP2C9 (gene 1559), with CYP2E1 (gene 1571) and in the assay with CYP4A11 (gene 1579) was inactive. The half-maximal activity concentration (AC50) in assay [10] was 50 µM (active); in [12] it was 19 µM (active).

In the case of `Fc1ccc(Oc2ccnc3cc(Cl)cc(Cl)c23)cc1`, the AC50 is 50 µM (active) in assay [1]; 89 µM (active) in assay [5]; 14.1 µM (active) in assay [10]; 11.9 µM (active) in assay [12]; 86.6 µM (active) with CYP2C8 (gene 1558); 86.8 µM (active) with CYP2C9 (gene 1559). Moreover, the AC50 in the assay with CYP2E1 (gene 1571) is 77.7 µM (active); with CYP4A11 (gene 1579), 70.1 µM (active). Also, the molecule was called inactive (in [2]; in assay [3]; in assay [4]; with BCL2L11 (gene 10018); in [7]; in assay [8]). In addition, the outcome (with Caspase-3 (Homo sapiens); in [9]; in assay [11]; in assay [13]; in assay [14]) was inactive.

Source of the values: PubChem BioAssay (EPA / NIEHS).
